# Assay results published in PubChem BioAssay (NCATS).
# “And” between values parts separate entries of the source, which are not always exact repeats. Equal values may be shown once. Results filed as inconclusive are left out. Some structures have more than one record in an assay (separate samples or runs), and their calls can disagree. Values without a mark were called inactive. The source made the active and inactive calls. Calls come from the whole dose curve; as a rule, active = well fitted inhibition curve with a large enough effect; inconclusive = small, poorly fitted or top-dose-only effect; inactive = flat fitted curve, though single readings scatter.
# How the values were obtained:
# CRL-7250 = normal cell line; test: Cytotoxic Profiling of Annotated Libraries Using Quantitative High-Throughput Screening (AID 1296008); settings: Five cell lines viability, CellTiter-Glo ATP luminescence, 48-72 h; max response: active compounds read low
# Procedure, shortened: (§1)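 Compounds were pin-transferred onto cells and incubated 48 or 72 hr at 37 degree Celsius, 95% humidity. CellTiter-Glo was added, plates sat 10 min at room temperature, then ATP-coupled luminescence was imaged as the viability read-out.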
# HEK293 = test: as above; settings: Five cell lines viability, CellTiter-Glo ATP luminescence, 48-72 h; max response: active compounds read low
# Procedure, shortened: as §1
# HaCat [1] = test: as above; settings: Five cell lines viability, CellTiter-Glo ATP luminescence, 48-72 h; max response: active compounds read low
# Procedure, shortened: as §1
# KB-3-1 = test: as above; settings: Five cell lines viability, CellTiter-Glo ATP luminescence, 48-72 h; max response: active compounds read low
# Procedure, shortened: as §1
# NIH3T3 = test: as above; settings: Five cell lines viability, CellTiter-Glo ATP luminescence, 48-72 h; max response: active compounds read low
# Procedure, shortened: as §1
# HACAT [2] = test: qHTS assay to identify novel small-molecules to repurpose for Merkel cell carcinoma treatment (AID 1296009); settings: MCC and control cell lines, CellTiter-Glo viability, 72 h; series mostly up to 44.8 µM
# Procedure, shortened: (§2)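 Viability readout: ATP luminescence (CellTiter-Glo) after 72 hr drug exposure at 37 degree celsius. Dose-response format was 8 points for NPC and 11 points for MIPE; data normalized to in-plate controls.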
# HEK293T = test: as above; settings: MCC and control cell lines, CellTiter-Glo viability, 72 h; at 44.8 µM (top of the series) unless noted
# Procedure, shortened: as §2
# MCC-13 = test: as above; settings: MCC and control cell lines, CellTiter-Glo viability, 72 h; series mostly up to 46 µM
# Procedure, shortened: as §2
# MCC-26 = test: as above; settings: MCC and control cell lines, CellTiter-Glo viability, 72 h; series mostly up to 46 µM
# Procedure, shortened: as §2
# MKL-1 = test: as above; settings: MCC and control cell lines, CellTiter-Glo viability, 72 h; series mostly up to 46 µM
# Procedure, shortened: as §2
# % is set by controls: 0 for no effect and ±100 for the full control effect; potency is the fitted concentration of half-maximal effect.
# Note: nearly all actives have a fitted effect of over 60% in size.
SMILES,max response (CRL-7250),outcome (CRL-7250),max response (HEK293),outcome (HEK293),max response (HaCat [1]),outcome (HaCat [1]),max response (KB-3-1),outcome (KB-3-1),outcome (NIH3T3),Potency (HACAT [2]),outcome (HEK293T),Potency (MCC-13),Potency (MCC-26),Potency (MKL-1),max response (NIH3T3),Potency (CRL-7250),Potency (HEK293),Potency (HaCat [1]),Potency (KB-3-1),Potency (NIH3T3)
CN(C1CCc2c(c3ccccc3n2CC(=O)O)C1)S(=O)(=O)c1ccc(F)cc1 (stereo unspecified),3.48% and -10.1%,inactive,-3% and -8.76%,inactive,-11.8% and -5.06%,inactive,7.37%,inactive,inactive,inactive,inactive,inactive,inactive,inactive,,,,,,
CN(C)CC(C)(C)CNc1nn2c(-c3ccccc3)nnc2cc1C1CCC1,-13.8%,inactive,,,-29.4% and -5.55%,,9%,inactive,,,inactive,inactive,inactive,0.935 µM (active),-0.774%,,,,,
O=C(CCCCCCC(=O)Nc1ccc([C@H]2O[C@@H](CSc3nc(-c4ccccc4)c(-c4ccccc4)o3)C[C@@H](c3ccc(CO)cc3)O2)cc1)NO,-17.1%,,,,,inactive,,,,inactive,,,,8.33 µM (active),-17.5%,18.7 µM (active),14.8 µM (active) and 18.4 µM (active),20.9 µM (active),11.8 µM (active),
CN(C)c1nc(Cc2ccc(NC(=O)c3ccc4ccccc4c3)cc2)nc(Cl)c1CC(=O)O,0.957% and -5.82%,,-6.45%,inactive,3.96%,inactive,,inactive,,inactive,inactive,inactive,inactive,inactive,2.84% and 3.57%,,,,,
CC1(O)CC(c2nc(-c3ccc4ccc(-c5ccccc5)nc4c3)c3c(N)nccn23)C1 (stereo unspecified),-9.35%,,,,-1.26%,inactive,,,,inactive,,inactive,inactive,,,11.8 µM (active),4.69 µM (active),,,16.6 µM (active)
Cc1c(Cn2c(C)nc3c(C(=O)O)cc(N4CCOCC4)cc32)cccc1C(F)(F)F,-5.25%,,-8.46%,inactive,,inactive,6.95%,inactive,,inactive,inactive,inactive,inactive,inactive,3.21% and -3.58%,,,,,
Cc1c(C)n(Cc2ccc(-c3ccccc3C(=O)O)cc2)c2ccc(C(=O)N[C@@H](C)c3ccc([N+](=O)[O-])cc3)cc12,0.704%,inactive,-2.51%,inactive,-4.97%,inactive,0.427% and 0.798%,,,inactive,inactive,inactive,,0.372 µM (active),-3.87% and -3.64%,,,,,
Cc1ccc(CN2CCNCC2)cc1NC(=O)CNc1ccc(F)c(F)c1,,inactive,-5.99%,inactive,,inactive,4%,inactive,,inactive,inactive,inactive,inactive,inactive,-3.35% and 3.71%,,,,,
COc1ccc2c(c1)CC[C@@H](CN(C)CC(=O)O)[C@H]2c1ccccc1,-2.88%,,2.06%,,0.39%,,2.76%,,inactive,,,,,,,,2.64 µM (active),,3.32 µM (active),7.43 µM (active)
CC(C)CC(=O)Nc1n[nH]c2c1CN(C(=O)C1CCN(C)CC1)C2(C)C,-90.6%,,,,,,,,,,,inactive,18.7 µM (active),,,1.48 µM (active),372 nM (active) and 326 nM (active),9.35 µM (active) and 2.31 µM (active),2.35 µM (active) and 2.91 µM (active),16.6 µM (active)
Cc1ccc2nc(NC(=O)CSc3nc4c(c(=O)n3-c3ccccc3)SCC4)sc2c1,3.83%,,,inactive,3.94%,,-10.5%,,,,inactive,inactive,inactive,inactive,-19.8%,13.2 µM (active),,,9.35 µM (active),
CCc1cc2c(cc1N1CCC(N3CCOCC3)CC1)C(C)(C)c1[nH]c3cc(C#N)ccc3c1C2=O,-36.8% and 0.704%,,-78.7%,,-16.1% and -0.553%,,-32% and 1.82%,,,,,inactive,inactive,inactive,-45.1% and -2.9%,,3.17 µM (active),,,
